# The sample as a whole holds a higher share of hits than the screen did.
# TDP1 cell noCPT – qHTS for Inhibitors of human tyrosyl-DNA phosphodiesterase 1 (TDP1): qHTS in cells in absence of CPT; Potency, µM (series often up to 46.2 µM), without a hit: at the top dose activity change, negative = growth inhibition, most hits filed as inhibitors; 420,000 compounds, 15% hits; DT40 Tdp1-/- hTDP1 cells, no CPT, ATP luminescence, 48 h; also: potency is read from the fitted curve at half-maximal effect; nearly all actives have a fitted effect of over 55% in size
#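 Cells were dispensed at 400 per well, compounds added by pin tool, plates incubated ≥48 hr at 37 °C, then CellTiter-Glo added for 30 min at room temperature before luminescence reading. Line: DT40 Tdp1-/- complemented with hTDP1; camptothecin omitted.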
# HT1080-NT tox – qHTS for induction of synthetic lethality in tumor cells producing 2HG: qHTS for the HT-1080-NT fibrosarcoma cell line. HT-1080-NT fibrosarcoma viability, CellTiter-Glo ATP luminescence, 48 h. Potency, µM (series often up to 46.1 µM), for the others: at the top dose activity, negative = less viability, actives largely listed as cytotoxic. 360,000 compounds, 1.6% hits. AID 686970, 2013;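 also: NT is the 2HG producing partner of a matched IDH1 knockdown line; potency is read from the fitted curve at half-maximal effect; 0% = DMSO-treated cells and -100% = media-only wells without cells; nearly all actives have a fitted effect of over 55% in size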
#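 Toxicity toward the 2HG-producing NT line was scored as %Activity, normalised to DMSO and no-cell wells, from CellTiter-Glo luminescence after 48 hours' treatment.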
# ALOX12 inh – Primary qHTS assay for inhibitors of human arachidonate 12S-lipoxygenase (ALOX12): Round 2. Polyunsaturated fatty acid lipoxygenase ALOX12 (Homo sapiens), P18054. purified 12hLO, xylenol orange hydroperoxide absorbance. Potency, µM (highest dose often 108 µM), for inactives: at the highest dose activity change, negative = inhibition, actives largely listed as inhibitors. 580,000 compounds, 1.1% hits; also: potency is read from the fitted curve at half-maximal effect
# Target sequence (P18054 whole entry, looked up): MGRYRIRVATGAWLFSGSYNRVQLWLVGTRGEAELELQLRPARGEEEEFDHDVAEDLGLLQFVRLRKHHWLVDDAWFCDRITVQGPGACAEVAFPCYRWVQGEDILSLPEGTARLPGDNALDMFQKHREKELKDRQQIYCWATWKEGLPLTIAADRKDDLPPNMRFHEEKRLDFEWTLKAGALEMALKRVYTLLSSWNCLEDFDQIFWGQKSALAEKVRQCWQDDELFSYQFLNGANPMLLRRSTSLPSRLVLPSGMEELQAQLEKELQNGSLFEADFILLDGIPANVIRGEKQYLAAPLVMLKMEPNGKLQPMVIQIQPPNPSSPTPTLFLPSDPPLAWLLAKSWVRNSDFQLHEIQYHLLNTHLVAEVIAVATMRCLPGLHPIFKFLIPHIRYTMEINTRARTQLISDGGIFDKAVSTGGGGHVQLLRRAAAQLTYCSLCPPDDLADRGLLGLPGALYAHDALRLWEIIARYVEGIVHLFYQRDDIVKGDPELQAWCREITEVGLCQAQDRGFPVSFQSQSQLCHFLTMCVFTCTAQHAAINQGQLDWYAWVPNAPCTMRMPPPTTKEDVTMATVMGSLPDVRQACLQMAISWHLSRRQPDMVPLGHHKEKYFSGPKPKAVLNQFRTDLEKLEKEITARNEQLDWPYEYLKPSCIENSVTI
#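 Purified human 12hLO (150 nM final) in 25 mM Hepes, 0.01% Triton X-100, pH 7.0 was preincubated 15 min at room temperature with compound. Then 40 uM arachidonic acid was added, 30 min. Hydroperoxide was read by Fe-XO absorbance ratio 573/405 nm.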
# TDP1 cell CPT – qHTS for Inhibitors of human tyrosyl-DNA phosphodiesterase 1 (TDP1): qHTS in cells in presence of CPT. chicken DT40 Tdp1-/-;hTDP1 cells + 20 nM CPT, ATP luminescence, 48 h. Potency, µM (top dose mostly 46.2 µM), for the others: at the highest dose activity change, negative = growth inhibition, usual class: inhibitors. 420,000 compounds, 12% hits. AID 686979, 2013; also: potency is read from the fitted curve at half-maximal effect; nearly all actives have a fitted effect of over 55% in size
#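 Chicken DT40 Tdp1-/- cells complemented with human TDP1, 400 cells/well, exposed to compounds plus 20 nM camptothecin for at least 48 h at 37 C; viability read as ATP content by CellTiter-Glo luminescence.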
# IL-1B inflam inh – qHTS for Inhibitors of Inflammasome Signaling: IL-1-beta AlphaLISA Primary Screen. THP-1 LPS/ATP IL-1B secretion, AlphaLISA, 16 h; active compounds read low. activity change, % at 57.5 µM. 360,000 compounds, 4.7% hits; in the data active = activity change below about -50%; inconclusive = mostly about -30% to -49%
#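 THP-1 cells pretreated 1 hr with compounds (up to 57.5 uM final), then stimulated with LPS (250 ng/mL final) plus ATP (1.25 mM final); secreted IL-1B measured by AlphaLISA after 16 hr, decreased signal indicating inhibition.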
# HT1080 IDH1KD tx – qHTS for induction of synthetic lethality in tumor cells producing 2HG: qHTS for the HT-1080-IDH1KD cell line | HT-1080 IDH1 knockdown viability, ATP luminescence, 48 h | Potency, µM (series often up to 46.1 µM), for inactives: at the top dose activity, negative = toxicity, actives largely listed as cytotoxic | 360,000 compounds, 2% hits;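 also: potency is read from the fitted curve at half-maximal effect; 0% = DMSO wells and -100% = cell-free medium wells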
#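 IDH1KD HT-1080 cells, 750/well, RPMI + 5% FBS; compound pinned after 2 h settling; 48 h, 37 °C; CellTiter-Glo luminescence; % activity normalised to DMSO and no-cell wells; curves fitted, classed by r2 and efficacy.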
# Starred values were filed as active, the others as inactive; ? = inconclusive; · = no result given; [ ] = remark or other dose. Unless noted, calls follow the shape of the dose curve; as a rule, active = well fitted curve in the direction sought with a large enough effect; inconclusive = small, poorly fitted or top-dose-only effect, or another doubt; inactive = no such curve, though single readings can be large; an effect the other way counts as inactive or inconclusive. Unless noted, % is scaled to controls: 0 for no effect and ±100 for the full control effect.
SMILES,TDP1 cell noCPT,HT1080-NT tox,ALOX12 inh,TDP1 cell CPT,IL-1B inflam inh,HT1080 IDH1KD tx
O=C(Nc1cccc(-c2ccc(N3CCOCC3)nn2)c1)Nc1ccccc1C(F)(F)F,·,·,-11%,·,·,·
O=C(CCc1ccccc1)NNC(=S)NC(=O)c1ccccc1,15µM*,?,?,7.3µM*,0,11µM*
CN1/C(=C\C=Nc2cc(S(=O)(=O)N3CCOCC3)ccc2N2CCOCC2)C(C)(C)c2ccccc21,21µM*,-2%,?,?,-6,3%
Cc1occc1C(=O)NNC(=O)COc1ccc(Br)cc1Br,-13%,-1%,-2%,-8%,4,-10%
COCc1nc(C2CCN(C(=O)N(C)C)C2)no1 (stereo not drawn),·,·,23%,·,·,·
CCOc1cc(/C=C2\C(=O)N(Cc3ccco3)C(C)=C2C(=O)OC)ccc1O,?,?,?,?,-105*,-20%
CC(C)C[C@@H](CN1CCCC1CN1C(=S)NC[C@@H]1Cc1ccc(O)cc1)N1C[C@H](Cc2ccccc2)N(CCc2ccccc2)C1=S (stereo partly drawn),15µM*,-3%,-48%,?,-16,1%
c1ccc(-c2csc(N3CCCCCC3)n2)cc1,?,11%,-12%,-23%,-1,9%
COc1ccc(C(=O)N2CCC(N3C(=O)C(OC)C34CCOCC4)CC2)c(OC)n1 (stereo not drawn),·,·,0%,·,·,·
O=C(CCCN1C(=O)/C(=C\c2ccccc2)SC1=S)N1CCOCC1,?,6%,-28%,23µM*,-84*,?
CCCCn1cnc2c(c1=O)c1nc3ccccc3nc1n2Cc1ccc2c(c1)OCO2,-14%,10%,7.9µM*,?,15,18%
C[C@H]1CN([C@@H](C)CO)C(=O)c2cc(NS(=O)(=O)c3ccc(Cl)cc3)ccc2O[C@@H]1CN(C)CC1CCCCC1,?,-8%,?,?,-56*,-12%
CCCn1c(CN(C)Cc2ccccc2)nc2c1c(=O)n(C)c(=O)n2C,10µM*,-16%,0%,9.2µM*,-23,-18%
CC(OC(=O)c1cccc([N+](=O)[O-])c1)C(=O)N1CCc2ccccc21 (stereo not drawn),?,-1%,189%,?,35,-1%
COc1ccc2[nH]c(C(=O)N/N=C/c3ccc(O)cc3O)cc2c1,3.7µM*,?,94%,4.6µM*,102,2.3µM*
CN(C)c1ccc(-c2cncnc2NCc2cccnc2)cc1,-29%,·,-7%,?,·,·
Clc1ccc(CN2CCN(c3ncnc4scc(-c5cccs5)c34)CC2)cc1,16µM*,-19%,0%,13µM*,-16,-29%
Fc1ccccc1COc1ccc2ccccc2c1CNc1nn[nH]n1,-18%,13µM*,3%,-5%,27,16µM*
Cc1ccc(C(=O)CC2(O)C(=O)N(C)c3ccc(Br)cc32)c(C)c1 (stereo not drawn),-26%,3%,1%,?,-4,6%
CCC(=O)Nc1cc(C(=O)OC(C(=O)c2ccc(C)c(C)c2)c2ccccc2)ccc1C (stereo not drawn),?,-18%,-1%,18µM*,-59*,-15%
O=C(CSc1nc(-c2cccs2)cc(C(F)(F)F)n1)Nc1ccccc1Cl,18µM*,·,-24%,?,·,·
O=c1n(-c2ccncc2)nc2n1CCN(CC1CC1)C2,·,·,1%[176 µM],·,·,·
Cc1cccc(C(=O)NC2CC3CCCC(C2)N3C(=O)Nc2ccccc2)c1 (stereo not drawn),?,-9%,-3%,-30%,6,2%
Cc1ccc(Nc2ccc(N3CCN(C(=O)c4ccc([N+](=O)[O-])cc4Cl)CC3)nn2)cc1,18µM*,·,-72%,21µM*,·,·
CCc1nc(N2CCCC(C)C2)c2oc3ccccc3c2n1 (stereo not drawn),?,?,0%,?,1,?
SMILES,TDP1 cell noCPT,HT1080-NT tox,ALOX12 inh,TDP1 cell CPT,IL-1B inflam inh,HT1080 IDH1KD tx
CCC(=O)N1CCN(c2ccccc2NC(=O)c2ccc(C#N)cc2F)CC1,·,·,13%,·,·,·
CCCn1c(SCC(=O)Nc2ccccc2N2CCOCC2)nc2c1c(=O)n(C)c(=O)n2C,?,8%,-17%,?,7,7%
O=C(NC[C@H]1O[C@H](Cc2cc(CN3CCOCC3)on2)CC[C@@H]1O)N1CCOCC1,·,·,35%[176 µM],·,·,·
CCc1ccc2occ(CC(=O)Nc3ccc(C)c(C)c3)c2c1,13µM*,·,5%,?,·,·
Cc1ccc(NC(=O)CN2C(=O)N/C(=C\c3cccn3-c3cccc(C(=O)O)c3)C2=O)cc1,-28%,16%,·,3%,8,27%
CCN1CC(CNCc2cn(-c3ccc(OC)cc3)nc2-c2ccccc2Cl)CC1=O (stereo not drawn),?,-22%,0%,?,-51*,1%
O=C(COc1ccc(Br)cc1CO)Nc1ccc(F)cc1,-21%,13%,-6%,-13%,-12,5%
O=C(COc1ccccc1)Nc1ccc(S(=O)(=O)N(Cc2ccccc2)c2ccccc2)cc1,15µM*,·,-15%,?,·,·
O=C(NCCCc1nc2ccccc2n1Cc1ccccc1Cl)C1CCCCC1,18µM*,·,-30%,23µM*,·,·
c1ccc(-c2cc3c(N4CCN(c5ncccn5)CC4)ncnc3s2)cc1,?,14%,-13%,?,3,9%
O=C(N/N=C/c1cccc(Oc2ccccc2)c1)c1cccs1,·,·,20%,·,·,·
O=C(/C=C/c1ccccc1[N+](=O)[O-])Nc1cccc(S(=O)(=O)NC2=NCCCCC2)c1,21µM*,-21%,-6%,?,-16,-8%
